Records with an inconclusive call do not appear. Activity calls are given as the source filed them. Unless noted, the call rests on the fitted dose curve; in most records, active means well fitted curve in the direction sought with a large enough effect in the repeat runs; inconclusive means weak or mixed curves; inactive means no such curve, though single readings can be large; an effect the other way counts as inactive or inconclusive.
What was measured:
[1] = target: Thyrotropin receptor (Homo sapiens) (UniProt P16473); assay: qHTS assay to identify small molecule antagonists of the thyroid stimulating hormone receptor (TSHR) signaling pathway (AID 1259385; calls by dose curve; further: nearly all actives have a fitted effect of over 20% in size)
In short: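 TSHR-HEK293 cells were plated and held 18 h at 37C/5% CO2, then given compound plus Ro20-1724 and stimulated with TSH at 1.5 ng/mL final. After 30 min at room temperature, cAMP was detected with cAMP-d2/anti-cAMP-cryptate (1 h) by fluorescence.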

[2] = qHTS assay to identify small molecule agonists of the estrogen receptor alpha (ER-alpha) signaling pathway in the presence of an antagonist - cell viability counter screen (AID 1259386);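 further: series mostly up to about 92 µM; cells exposed to compounds for 22 h at 37 °C before the viability read; nearly all actives have a fitted effect of over 30% in size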
In short: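 In this counter screen, compound effects on VM7Luc4E2 viability were tested in the presence of the antagonist ICI-182,780 at 10.0nM final. Compounds were dosed at 15 concentrations, exposure lasted 22hr, and the CellTiter-Fluor signal was read.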

[3] = target: Progesterone receptor (Homo sapiens) (UniProt P06401); assay: qHTS assay to identify small molecule agonists of the progesterone receptor (PR) signaling pathway (AID 1346784; calls by dose curve; further: nearly all actives have a fitted effect of over 30% in size)
In short: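 Cells (PR-UAS-bla HEK 293T, GripTite) were plated in assay medium containing 2% charcoal-stripped FBS and incubated 6 hr. Test compounds in DMSO were added for 16 hr at 37C. FRET substrate was then loaded for 2 hr at room temperature before fluorescence reading.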

[4] = qHTS assay to identify small molecule antagonists of the progesterone receptor (PR) signaling pathway - cell viability counter screen (AID 1346798); further: series mostly up to about 92 µM; nearly all actives have a fitted effect of over 50% in size
In short: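 Counter screen for cytotoxicity: viability of PR-UAS-bla HEK293T cells was measured with CellTiter-Glo luminescence following 16 hr compound exposure in the presence of R5020.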

[5] = qHTS assay to identify small molecule agonists of the progesterone receptor (PR) signaling pathway - cell viability counter screen (AID 1346799; calls by dose curve; further: nearly all actives have a fitted effect of over 45% in size)
In short: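 Cells (PR-UAS-bla HEK293T) are plated at 3,000/well in 2% charcoal-stripped FBS medium, rested 6 hr, dosed and incubated 16 hr at 37C. CellTiter-Glo is then added and luminescence measured after 30 min at room temperature.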

[6] = qHTS assay to identify small molecule antagonists of the TGF-beta/Smad signaling pathway - cell viability counter screen (AID 1346824); further: nearly all actives have a fitted effect of over 50% in size
In short: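 SBE-bla HEK 293T cells were plated overnight at 37 C, then given compounds in DMSO plus TGF-beta1 (added as 0.25 ng/mL solution) for 5 hr. After the bla read, CellTiter-Glo was added to the same wells and luminescence read after 30 min at room temperature.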

[7] = qHTS assay to identify small molecule agonists of the TGF-beta/Smad signaling pathway - cell viability counter screen (AID 1346829); further: top concentration of the series differs between compounds; nearly all actives have a fitted effect of over 45% in size
In short: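 HEK 293T SBE-bla line, 5 hr compound exposure at 37 C, multiplexed CellTiter-Glo viability read by luminescence.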

[8] = qHTS assay to identify small molecule agonists of the TGF-beta/Smad signaling pathway (AID 1346859; active means well fitted activation curve with a large enough effect in the signal ratio in the repeat runs, not every such curve was filed as active; the % refers to the signal ratio; further: series mostly up to about 77 µM)
In short: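 Reporter line: HEK 293T with stably integrated SBE-controlled beta-lactamase. Compound exposure lasts 5 hr at 37 C and 5% CO2; substrate loading follows for 2 hr at room temperature, with emission read at 460 and 530 nm.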

[9] = Human pregnane X receptor (PXR) small molecule agonists, qHTS cell viability counter screen (AID 1346977); further: nearly all actives have a fitted effect of over 50% in size
In short: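 Cytotoxicity counter screen run in the same wells as the PXR luciferase assay, using PXR-Luc HepG2 cells in charcoal-stripped serum medium. Viability: CellTiter-Fluor fluorescence after 24hr compound treatment.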

[10] = Caspase-3/7 induction in HepG2 cells by small molecules, qHTS assay (AID 1346978); further: nearly all actives have a fitted effect of over 15% in size
In short: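 Wild-type HepG2 cells (2,000/well) were settled 5 h at 37 C, 5% CO2, then exposed to compounds in DMSO for 17 h. Caspase-3/7 activity was read by luminescence 30 min after adding Caspase-Glo 3/7 reagent at room temperature.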

[11] = Caspase-3/7 induction in CHO-K1 cells by small molecules, qHTS cell viability counter screen (AID 1346979); further: nearly all actives have a fitted effect of over 35% in size
In short: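 Cytotoxicity counter screen run in parallel with the caspase-3/7 assay: CHO-K1 cells, 16hr compound treatment at 37C, then CellTiter-Fluor for 1hr before fluorescence reading.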

[12] = Caspase-3/7 induction in CHO-K1 cells by small molecules, qHTS assay (AID 1346980); further: nearly all actives have a fitted effect of over 15% in size
In short: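 Wild-type cells were seeded at 1,500 per well and settled 5 hr at 37 C, 5% CO2, then exposed to DMSO-dissolved compounds for 17 hr. Caspase-Glo 3/7 reagent was added, and luminescence was read after 30min at room temperature.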

[13] = target: Nuclear receptor subfamily 1 group I member 2 (Homo sapiens) (UniProt O75469); assay: Human pregnane X receptor (PXR) small molecule agonists, qHTS assay (AID 1346982); further: nearly all actives have a fitted effect of over 35% in size; further: potency means the concentration at half of the fitted maximal effect
In short: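 Reporter HepG2 cells expressing PXR-Luc are cultured in charcoal-stripped FBS (5%), treated with compounds for 24 hr at 37 C, and assayed by ONE-Glo luminescence after 30 min at room temperature.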

[14] = target: Thyrotropin-releasing hormone receptor (Homo sapiens) (UniProt P34981); assay: qHTS assay to identify small molecule antagonists of the thyrotropin-releasing hormone receptor (TRHR) signaling pathway (AID 1346877; active means well fitted inhibition curve with a large enough effect in the repeat runs, not every such curve was filed as active; further: series mostly up to about 51 µM)
In short: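 Kinetic fluorescence (3 min, 1 s resolution) following stimulation with TRH at 1 nM final; HEK293 cells bearing human TRHR; 5 min compound preincubation at RT; concentration-response over 15 points, triplicates.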

[15] = target: Thyrotropin-releasing hormone receptor (Homo sapiens) (UniProt P34981); assay: qHTS assay to identify small molecule agonists of the thyrotropin-releasing hormone receptor (TRHR) signaling pathway (AID 1346891; calls by dose curve;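 further: HEK293 cells expressing TRHR with calcium dye readout; series mostly up to about 58 µM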)
In short: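 Cells: TRHR-Hek293, seeded and incubated 18 h. Dye loading: 2 h at 37 °C. Compound added from DMSO stock by pin tool. Read-out: kinetic calcium fluorescence over 3 min.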

[16] = Caspase-3/7 induction in HepG2 cells by small molecules, qHTS cell viability counter screen (AID 1346981); further: series mostly up to about 92 µM; nearly all actives have a fitted effect of over 30% in size
In short: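 In this quantitative HTS counter screen, compounds delivered in DMSO were left on unmodified HepG2 cells for 16 hr at 37 C. Viability was then determined fluorometrically with CellTiter-Fluor, in parallel with caspase-3/7 induction in the same wells.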

[17] = target: Progesterone receptor (Homo sapiens) (UniProt P06401); assay: qHTS assay to identify small molecule antagonists of the progesterone receptor (PR) signaling pathway (AID 1346795; active means well fitted inhibition curve with a large enough effect in the signal ratio in the repeat runs, not every such curve was filed as active; the % refers to the signal ratio)
In short: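 Antagonist mode: compounds tested against 1 nM (final) promegestone stimulation in HEK293T cells expressing PR-UAS-bla reporter, 16 hr at 37C, 5% CO2; beta-lactamase activity detected via B/G FRET substrate after 2 hr at room temperature.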

[18] = target: Nuclear receptor subfamily 1 group I member 2 (Rattus norvegicus) (UniProt Q9R1A7); assay: Rat pregnane X receptor (rPXR) activation by small molecules, qHTS assay (AID 1346983); details: rPXR luciferase reporter cells, One-Glo luminescence, 24 h; max activation: active compounds read high; further: nearly all actives have a fitted effect of over 20% in size
In short: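 Cell-based rPXR luciferase reporter assay, 2,000 cells per well, rested 5hr at 37 C before compound addition in DMSO, then 24 hr at 37 C. One-Glo reagent was added and luminescence read after 30 min at room temperature.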

[19] = target: Nuclear receptor subfamily 1 group I member 2 (Homo sapiens) (UniProt O75469); assay: CYP3A4 induction through human pregnane X receptor (PXR) by small molecules, qHTS assay (AID 1346984); further: nearly all actives have a fitted effect of over 40% in size
In short: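 Induction measured in HepG2-based DPX-2 cells co-expressing human PXR and a CYP3A4 promoter-driven luciferase. After a 24-hour compound exposure, cells received CYP3A4 luciferin substrate at 3uM final for 3 hours, and light output was then recorded.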

[20] = target: Nuclear receptor subfamily 1 group I member 2 (Homo sapiens) (UniProt O75469); assay: Human pregnane X receptor (PXR) activation by small molecules, qHTS assay (AID 1346985); further: nearly all actives have a fitted effect of over 40% in size
In short: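 DPX-2 cells (HepG2 co-transfected with a PXR response element and a CYP3A4-promoter luciferase construct) were seeded at 2,000 per well, rested 5 hr at 37C, then exposed to DMSO-dissolved compounds for 24 hr. Activation was read as luciferase luminescence.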
On the % scale 0 is the no-effect control and ±100 the full control effect.

Sequence of Thyrotropin-releasing hormone receptor (Homo sapiens) (P34981 whole entry, looked up): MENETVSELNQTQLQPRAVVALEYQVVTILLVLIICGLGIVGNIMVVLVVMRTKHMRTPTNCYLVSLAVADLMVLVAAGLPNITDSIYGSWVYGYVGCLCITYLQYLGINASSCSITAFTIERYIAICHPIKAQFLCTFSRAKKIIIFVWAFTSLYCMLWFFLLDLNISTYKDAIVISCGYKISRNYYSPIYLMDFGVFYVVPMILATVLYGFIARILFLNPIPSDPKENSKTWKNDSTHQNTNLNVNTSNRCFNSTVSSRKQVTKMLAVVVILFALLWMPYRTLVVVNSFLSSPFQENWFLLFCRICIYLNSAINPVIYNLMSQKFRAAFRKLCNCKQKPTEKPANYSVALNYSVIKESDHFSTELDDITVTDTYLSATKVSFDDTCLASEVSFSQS
Sequence of Nuclear receptor subfamily 1 group I member 2 (Homo sapiens) (O75469 whole entry, looked up): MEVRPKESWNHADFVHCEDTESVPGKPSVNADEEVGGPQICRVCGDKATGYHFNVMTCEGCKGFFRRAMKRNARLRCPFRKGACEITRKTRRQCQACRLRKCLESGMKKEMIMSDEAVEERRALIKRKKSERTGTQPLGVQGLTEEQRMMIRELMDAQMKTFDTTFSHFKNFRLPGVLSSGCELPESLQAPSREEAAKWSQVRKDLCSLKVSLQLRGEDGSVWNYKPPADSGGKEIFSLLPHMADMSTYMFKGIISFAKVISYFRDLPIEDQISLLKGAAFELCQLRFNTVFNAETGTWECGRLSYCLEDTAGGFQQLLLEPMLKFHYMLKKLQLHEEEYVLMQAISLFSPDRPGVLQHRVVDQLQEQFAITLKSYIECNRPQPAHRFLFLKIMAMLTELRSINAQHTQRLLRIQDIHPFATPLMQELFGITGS
Sequence of Thyrotropin receptor (Homo sapiens) (P16473 whole entry, looked up): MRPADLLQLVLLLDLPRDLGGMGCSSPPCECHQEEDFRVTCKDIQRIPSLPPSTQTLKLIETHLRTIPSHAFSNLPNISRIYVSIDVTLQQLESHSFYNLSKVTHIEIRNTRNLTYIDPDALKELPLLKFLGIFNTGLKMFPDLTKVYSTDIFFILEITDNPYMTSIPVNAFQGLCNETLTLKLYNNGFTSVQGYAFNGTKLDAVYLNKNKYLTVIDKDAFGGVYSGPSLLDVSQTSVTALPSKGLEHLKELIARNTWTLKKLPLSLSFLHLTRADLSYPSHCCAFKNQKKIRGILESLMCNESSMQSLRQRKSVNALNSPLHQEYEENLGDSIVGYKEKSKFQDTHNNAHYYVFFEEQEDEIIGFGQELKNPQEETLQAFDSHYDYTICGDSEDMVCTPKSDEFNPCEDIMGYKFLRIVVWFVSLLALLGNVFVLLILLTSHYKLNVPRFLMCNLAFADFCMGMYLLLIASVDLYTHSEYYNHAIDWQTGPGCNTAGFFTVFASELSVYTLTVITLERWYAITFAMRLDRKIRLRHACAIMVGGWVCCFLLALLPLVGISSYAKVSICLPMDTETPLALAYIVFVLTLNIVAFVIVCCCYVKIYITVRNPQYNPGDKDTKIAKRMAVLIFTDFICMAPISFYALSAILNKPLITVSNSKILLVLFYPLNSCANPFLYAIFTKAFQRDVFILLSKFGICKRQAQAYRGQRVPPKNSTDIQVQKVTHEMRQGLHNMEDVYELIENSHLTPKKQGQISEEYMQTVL
Sequence of Nuclear receptor subfamily 1 group I member 2 (Rattus norvegicus) (Q9R1A7 whole entry, looked up): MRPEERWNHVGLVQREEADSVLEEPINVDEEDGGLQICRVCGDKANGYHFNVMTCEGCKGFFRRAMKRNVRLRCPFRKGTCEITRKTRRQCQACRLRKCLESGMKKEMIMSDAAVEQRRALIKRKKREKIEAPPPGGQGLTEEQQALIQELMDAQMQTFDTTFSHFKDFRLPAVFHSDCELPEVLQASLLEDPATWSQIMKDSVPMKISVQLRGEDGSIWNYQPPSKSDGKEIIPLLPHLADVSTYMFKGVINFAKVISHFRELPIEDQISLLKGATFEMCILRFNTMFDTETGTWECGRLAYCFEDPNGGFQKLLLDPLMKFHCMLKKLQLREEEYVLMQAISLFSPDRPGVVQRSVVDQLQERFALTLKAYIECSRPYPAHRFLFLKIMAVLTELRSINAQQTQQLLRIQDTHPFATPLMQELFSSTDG
Sequence of Progesterone receptor (Homo sapiens) (P06401 whole entry, looked up): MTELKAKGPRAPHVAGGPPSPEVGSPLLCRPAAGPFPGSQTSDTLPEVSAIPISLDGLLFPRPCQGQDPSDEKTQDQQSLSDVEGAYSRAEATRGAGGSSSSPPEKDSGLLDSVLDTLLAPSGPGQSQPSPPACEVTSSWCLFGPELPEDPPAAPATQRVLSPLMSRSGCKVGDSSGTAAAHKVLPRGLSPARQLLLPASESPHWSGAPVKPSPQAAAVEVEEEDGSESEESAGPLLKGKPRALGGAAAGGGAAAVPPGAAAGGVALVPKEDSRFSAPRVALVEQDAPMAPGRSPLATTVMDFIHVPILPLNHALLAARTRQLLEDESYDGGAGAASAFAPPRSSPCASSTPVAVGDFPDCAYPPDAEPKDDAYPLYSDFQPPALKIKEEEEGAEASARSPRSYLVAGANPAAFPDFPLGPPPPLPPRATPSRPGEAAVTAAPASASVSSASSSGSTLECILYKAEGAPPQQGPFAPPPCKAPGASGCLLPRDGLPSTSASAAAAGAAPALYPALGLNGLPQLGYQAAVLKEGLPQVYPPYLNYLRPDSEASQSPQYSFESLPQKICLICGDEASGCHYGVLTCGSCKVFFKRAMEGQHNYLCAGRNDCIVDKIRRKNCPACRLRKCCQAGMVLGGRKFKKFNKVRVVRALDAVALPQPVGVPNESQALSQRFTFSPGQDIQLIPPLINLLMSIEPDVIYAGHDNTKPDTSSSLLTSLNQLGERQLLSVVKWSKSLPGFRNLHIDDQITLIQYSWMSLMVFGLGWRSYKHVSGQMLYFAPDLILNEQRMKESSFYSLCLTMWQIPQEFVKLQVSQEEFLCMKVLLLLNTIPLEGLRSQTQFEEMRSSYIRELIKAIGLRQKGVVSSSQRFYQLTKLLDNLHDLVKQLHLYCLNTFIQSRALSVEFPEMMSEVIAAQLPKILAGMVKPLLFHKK

CC(C)N1C(=O)c2ccccc2C1=O
inactive: Potency [1] | outcome [2] | Potency [3] | Potency [4] | Potency [5] | outcome [6] | outcome [7] | outcome [8] | Potency [9] | outcome [10] | Potency [11] | outcome [12] | Potency [13]

CC(=O)NC(Cc1ccccc1)C(=O)O (configuration not stated)
inactive: Potency [1] | outcome [2] | Potency [3] | Potency [4] | Potency [5] | outcome [6] | outcome [7] | outcome [8] | outcome [14] | outcome [15] | Potency [9] | outcome [10] | Potency [11] | outcome [12] | outcome [16] | Potency [13]

OCC(CO)(CO)COCC(CO)(CO)CO
inactive: Potency [1] | outcome [2] | Potency [3] | Potency [4] | Potency [5] | outcome [6] | outcome [7] | outcome [8] | outcome [14] | outcome [15] | Potency [9] | outcome [10] | Potency [11] | outcome [12] | outcome [16] | Potency [13]

CCCCCC[C@@H](CCC)C(=O)O
inactive: Potency [1] | outcome [2] | Potency [3] | Potency [17] | Potency [4] | outcome [6] | outcome [14] | outcome [15] | Potency [9] | outcome [10] | outcome [12] | outcome [16] | Potency [13]

Nc1nc2c(ncn2CCC(CO)CO)c(=O)[nH]1
inactive: Potency [1] | outcome [2] | Potency [3] | Potency [4] | Potency [5] | outcome [6] | outcome [7] | outcome [8] | outcome [14] | outcome [15] | Potency [9] | outcome [10] | Potency [11] | outcome [12] | outcome [16] | Potency [13] | max activation [18] 3.6% | Potency [19] | Potency [20]

CCOC(=O)Nc1ccc2c(c1)N(C(=O)CCN1CCOCC1)c1ccccc1S2
inactive: Potency [1] | outcome [2] | Potency [3] | Potency [4] | Potency [5] | outcome [6] | outcome [7] | outcome [8] | Potency [9] | outcome [10] | Potency [11] | outcome [12] | outcome [16]
active: Potency [13] 7.5 µM

c1ccc2cnncc2c1
inactive: Potency [1] | outcome [2] | Potency [3] | Potency [4] | Potency [5] | outcome [6] | outcome [7] | outcome [8] | outcome [14] | outcome [15] | Potency [9] | outcome [10] | Potency [11] | outcome [12] | outcome [16]

O=Cc1ccccc1[N+](=O)[O-]
inactive: Potency [1] | outcome [2] | Potency [3] | Potency [17] | Potency [4] | outcome [6] | outcome [8] | Potency [9] | Potency [11] | outcome [12] | outcome [16] | Potency [13]

CCn1cc(C(=O)O)c(=O)c2cc(F)c(N3CCN(C)CC3)cc21
inactive: activity change, negative = inhibition [1] 0.775% [at 19 µM] | activity change, negative = cytotoxicity [2] 0.853% [at 19 µM] | activation [3] -0.0581% [at 19 µM] | activity change, negative = cytotoxicity [4] 0.0653% [at 18.9 µM] | activity change, negative = cytotoxicity [5] -1.41% [at 19 µM] | viability change, negative = cytotoxic [6] 3.51% [at 15.8 µM] | activity change, negative = cytotoxicity [7] -2.92% [at 15.8 µM] | activation [8] 0.23% [at 15.8 µM] | activity, negative = inhibition [14] 2.2% [at 10.5 µM] | activation [15] 0.129% [at 11.8 µM] | activity change, negative = cytotoxicity [9] 4.23% [at 19 µM] | caspase activation [10] -0.273% [at 19 µM] | activity change, negative = cytotoxicity [11] 6.37% [at 19 µM] | caspase-3/7 activation [12] 0.47% [at 19 µM] | activity change, negative = cytotoxicity [16] 0.0199% [at 19 µM] | activation [13] -5.92% [at 19 µM] | max activation [18] -0.517% | Potency [20]

O=C1CC2(CCCC2)CC(=O)N1
inactive: Potency [1] | outcome [2] | Potency [3] | Potency [4] | Potency [5] | outcome [6] | outcome [7] | outcome [8] | outcome [14] | outcome [15] | Potency [9] | outcome [10] | Potency [11] | outcome [12] | Potency [13]

CC(C)[N+](C)(C)CC(O)COc1cccc2ccccc12 (configuration not stated)
inactive: Potency [1] | outcome [2] | Potency [3] | Potency [17] | Potency [5] | outcome [6] | outcome [7] | outcome [8] | outcome [14] | outcome [15] | Potency [9] | outcome [10] | Potency [11] | outcome [12] | outcome [16] | Potency [13] | max activation [18] -2.92% | Potency [19] | Potency [20]

CC(C)(C)C(=O)/C=C/c1ccc(Cl)cc1
active: Potency [13] 54.5 µM
inactive: Potency [1] | outcome [2] | Potency [3] | Potency [4] | Potency [5] | outcome [6] | outcome [7] | outcome [8] | outcome [14] | outcome [15] | Potency [9] | outcome [10] | Potency [11] | outcome [12]

C=C(C)C(=O)OCCCCCCCCCCCCCCCCCC
inactive: activity change, negative = inhibition [1] 0.559% [at 19 µM] | activity change, negative = cytotoxicity [2] -3.47% [at 19 µM] | activation [3] 1.29% [at 19 µM] | activity change, negative = cytotoxicity [4] 16.4% [at 18.9 µM] | activity change, negative = cytotoxicity [5] 3.91% [at 19 µM] | viability change, negative = cytotoxic [6] 11% [at 15.8 µM] | activity change, negative = cytotoxicity [7] 16.7% [at 15.8 µM] | activation [8] 6.67% [at 15.8 µM] | activity, negative = inhibition [14] -4.03% [at 10.5 µM] | activation [15] -0.148% [at 11.8 µM] | activity change, negative = cytotoxicity [9] -1.38% [at 19 µM] | caspase activation [10] -1.69% [at 19 µM] | activity change, negative = cytotoxicity [11] -0.104% [at 19 µM] | caspase-3/7 activation [12] 0.453% [at 19 µM] | activity change, negative = cytotoxicity [16] -0.0917% [at 19 µM] | activation [13] -0.119% [at 19 µM]

CCOC(=O)Cn1c(=O)sc2cccc(Cl)c21
active: Potency [13] 27.3 µM
inactive: Potency [1] | outcome [2] | Potency [3] | Potency [4] | Potency [5] | outcome [6] | outcome [7] | outcome [8] | outcome [14] | outcome [15] | Potency [9] | outcome [10] | Potency [11] | outcome [12] | outcome [16]
